Measurements: the supplement of paper PMC9948646

These compounds were tested on gramicidin D channels in DC22:1PC lipid vesicles (bilayer-modifying potency) (assay: initial Tl+ fluorescence quench rate relative to no-drug control (NormRate, gramicidin monomer-dimer shift) (ratio (fold of control)); higher = stronger bilayer-modifying effect (equilibrium shifted toward conducting dimers), active = 1.5 or more). Settings: 10 µM; lipid concentration 50 µM; temperature: 25 °C.
Method: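 Stopped-flow fluorescence quench assay: ANTS-loaded DC22:1PC large unilamellar vesicles doped with gramicidin D (1:2000), 50 µM lipid, equilibrated 10 min with 10 µM drug (0.1% DMSO), mixed with Tl+ quench buffer at 25°C. Initial quench rate (Tl+ influx) was fitted with a modified stretched exponential and normalised to the no-drug control rate (NormRate); duplicates from two independent LUV preparations (triplicates for 7 drugs).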

Structure (SMILES) | initial Tl+ fluorescence quench rate
COc1ccc(-c2nc(-c3cccc(NC(=O)Cc4ccc(F)cc4)c3)no2)cc1OC | 1.47 (inactive)
Clc1ccc(CN2CCN(C3=NCCN3)CC2)cc1Cl | 1.2 (inactive)
CC(C)(C)n1nc(-c2ccccc2)c2c(N)ncnc21 | 1.03 (inactive)
FC(F)(F)c1cccc(-c2nc3c(NCc4ccncc4)nccc3[nH]2)c1 | 1.76 (active)
Cc1ncc(-c2ccnc(Nc3ccc(S(C)(=O)=O)cc3)n2)n1C(C)C | 1.03 (inactive)
CS(=O)(=O)N1CCC(CCn2nc(Cc3cccc4ccccc34)c3c(N)ncnc32)CC1 | 1.95 (active)
NCC[C@H](O)C(=O)N[C@@H]1C[C@H](N)[C@@H](O[C@H]2O[C@H](CN)[C@@H](O)[C@H](O)[C@H]2O)[C@H](O)[C@@H]1O[C@H]1O[C@H](CO)[C@@H](O)[C@H](N)[C@H]1O | 1.02 (inactive)
COc1cccc2c(C)nc(N=C(N)N)nc12 | 1.08 (inactive)
O=C(NC1CC1)c1ccc(N2CCC(Cc3ccccc3)CC2)nc1 | 1.43 (inactive)
COC(=O)c1c(NC(=O)c2cc3ccccc3oc2=O)sc2c1CCN(Cc1ccccc1)C2 | 1.04 (inactive)
CCc1ccc(S(=O)(=O)Nc2cc(CN3CCN(CCC(C)C)CC3)ccc2C)cc1 | 1.29 (inactive)
Cc1cc2ccccc2n1CC(=O)N1C[C@@H](C(=O)N2CCCCC2)Oc2ccccc21 | 1.72 (active)
Cc1ccc(NC(=O)c2nc[nH]c2C(=O)Nc2nc3ccccc3[nH]2)c(C)c1 | 1.88 (active)
CC(C)(C)C(=O)N(CCCCCCN1C[C@H](O)[C@@H](O)[C@H](O)[C@H]1CO)C1CCCCCC1 | 1.15 (inactive)
Cc1cc(C)c2cc(C(=O)NC3CCCCCCC3)[nH]c2c1 | 1.78 (active)
COC(=O)C1=C(C)NC(C)=C(C(=O)OC(C)C)[C@@H]1c1cccc2nonc12 | 1.33 (inactive)
CN1CCC(c2cc(-c3ccncc3)c(-c3ccc(F)cc3)[nH]2)CC1 | 1.03 (inactive)
CC(C)/N=c1\cc2n(-c3ccc(Cl)cc3)c3ccccc3nc-2cc1Nc1ccc(Cl)cc1 | 5.63 (active)
CCC(=O)Nc1ccccc1C(=O)Nc1ccccn1 | 1.12 (inactive)

Structure (SMILES) | initial Tl+ fluorescence quench rate
COc1cc(C(F)(F)F)nc2ccc(C)c(N)c12 | 1.03 (inactive)
COc1ccc(C2=NN(C3CCCCCC3)C(=O)[C@@H]3CC=CC[C@H]23)cc1OCCCCOc1ccc(-c2nn[nH]n2)cc1 | 8.03 (active)
O=C1[C@@H](Oc2ccccc2)[C@@H](c2ccc(Cl)cc2)N1CCn1cnc2c(NCc3ccccc3)ncnc21 | 2.02 (active)
Oc1c(I)cc(I)c2cccnc12 | 1.47 (inactive)
c1ccc(C[C@@H]2CN(c3nccc(Oc4ccc(-n5ccnc5)cc4)n3)CCN2)cc1 | 1.26 (inactive)
CN(C(=O)c1cc2c(-c3cncnc3)cccc2[nH]1)c1ccccc1 | 1.12 (inactive)
CC[C@H](C)NC(=O)c1ccc(NC(=O)C2(c3ccccc3)CCCC2)cc1 | 1.75 (active)
CC(C)(C)c1cc(C(=O)Nc2cccnc2)cc(C(=O)Nc2cccnc2)c1 | 1.39 (inactive)
O=C(C1CCCCC1)N1CC(=O)N2CCc3ccccc3[C@@H]2C1 | 1.04 (inactive)
COc1ccc(Oc2ccc([C@@H](C)N(C)c3ncc4c(N)nc(N)nc4n3)cc2)cc1 | 3.36 (active)
O=C(NCc1ccco1)N1CCN(Cc2ccc(Cl)s2)CC1 | 1.03 (inactive)
COc1ccc(OC)c(NCc2ccc3nc(N)nc(N)c3c2Cl)c1 | 1.54 (active)
CCc1ccc([C@@H](NCc2nc(N)nc(N(C)C)n2)C(C)C)cc1 | 1.08 (inactive)
C[C@H](C(N)=O)N1CCCC[C@@H]1c1ccc(OCc2cccc(F)c2)cc1 | 2.68 (active)
Cc1cc(C)n(-c2ccc(NC(=O)C3CCN(Cc4cnc(C)s4)CC3)cc2)n1 | 1.01 (inactive)
CN1CCN(c2nccc3nc(-c4ccc(F)c(F)c4)[nH]c23)CC1 | 1.11 (inactive)
Cc1cc(C(=O)Nc2cnn(Cc3ccc(Cl)cc3Cl)c2)no1 | 1.1 (inactive)
Nc1ccc2ncnc(Nc3ccc(OCc4cccc(F)c4)c(Cl)c3)c2c1 | 2.58 (active)
